A selection: hits, their analogues and other compounds. The true share with any hit is near 11%.
FLuc inh = Firefly luciferase inhibition profiling of diverse chemical library using quantitative high-throughput screening; Luciferin 4-monooxygenase (Photinus pyralis), P08659; purified P. pyralis luciferase, luminescence, biochemical; Potency, µM (doses to about 115 µM), hits mostly inhibitors; 76,000 compounds, 2.5% hits; AID 1347043, 2019; note: nearly all actives have a fitted effect of over 65% in size
Target sequence (P08659 whole entry, looked up): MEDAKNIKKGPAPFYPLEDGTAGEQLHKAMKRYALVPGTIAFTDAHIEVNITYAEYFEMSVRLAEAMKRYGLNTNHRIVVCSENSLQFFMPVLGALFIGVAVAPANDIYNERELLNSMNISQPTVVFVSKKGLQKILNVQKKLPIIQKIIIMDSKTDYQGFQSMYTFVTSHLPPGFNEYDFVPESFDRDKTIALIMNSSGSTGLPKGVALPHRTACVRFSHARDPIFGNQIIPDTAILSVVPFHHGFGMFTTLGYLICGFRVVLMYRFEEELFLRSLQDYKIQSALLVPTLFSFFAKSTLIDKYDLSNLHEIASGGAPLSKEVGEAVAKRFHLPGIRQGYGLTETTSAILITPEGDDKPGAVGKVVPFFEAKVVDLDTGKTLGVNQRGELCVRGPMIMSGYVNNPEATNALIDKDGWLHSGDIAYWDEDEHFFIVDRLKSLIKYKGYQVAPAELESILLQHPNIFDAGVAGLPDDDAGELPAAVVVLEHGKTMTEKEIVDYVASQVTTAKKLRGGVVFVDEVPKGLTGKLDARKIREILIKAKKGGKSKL
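Cell-free enzyme assay, 10nM P. pyralis luciferase, luciferin and ATP each at 10uM. Inhibition profiled over a 6-point titration, read as luminescence.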
hNpr1 antagonist = Natriuretic polypeptide receptor (hNpr1) antagonism - Primary qHTS; 76,000 compounds, 1.6% hits; Potency, µM (series often up to 46.3 µM), for inactives: top-dose activity change, negative = inhibition, usual class: inhibitors; HEK293 hNpr1 GloSensor cGMP, ANP-stimulated luminescence; Atrial natriuretic peptide receptor 1 (Homo sapiens), P16066; calls by dose curve; note: nearly all actives have a fitted effect of over 60% in size
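HEK293 cells stably expressing human Npr1 and cGMP GloSensor pGS-40F, loaded 2 h with 2% GloSensor reagent, given compound 30 min at room temperature. Luminescence read before and 20 min after 0.1 nM hNppA.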
3T3 cytotox = Cytotoxic Profiling in NIH 3T3 Cell Line of Diverse Libraries Using Quantitative High-Throughput Screening | 94,000 compounds, 4.3% hits | Potency, µM (titrated, usually from 96.7 µM), without a hit: top-dose activity change, negative = cytotoxicity, hits mostly inhibitors | NIH 3T3 viability, CellTiter-Glo ATP luminescence, 48-72 h | AID 1345082, 2018; note: nearly all actives have a fitted effect of over 55% in size
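Cytotoxicity is measured as loss of cellular ATP: NIH 3T3 cells (400/well) are exposed to compound for 48 or 72 hr at 37 °C, then CellTiter-Glo luminescence is imaged after 10 min at room temperature.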
HEK cytotox = Cytotoxic Profiling in HEK 293 Cell Line of Diverse Libraries Using Quantitative High-Throughput Screening | HEK 293 viability, ATP luminescence (CellTiter-Glo), 48-72 h | Potency, µM (top dose mostly 115 µM), inactives show at the top dose activity change, negative = cytotoxicity, usual class: inhibitors | 94,000 compounds, 6.6% hits; note: nearly all actives have a fitted effect of over 60% in size
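Cells seeded first (HEK 293, 250 cells/well), then compound added by pintool. Incubation ran 48 or 72 hr at 37 degree Celsius. CellTiter-Glo was added and luminescence imaged after 10 min at room temperature.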
Numbers without * were called inactive; i = inactive; ? = inconclusive; / = not tested or not shown; [ ] = dose if it differs, or a comment. Unless noted, calls come from the whole dose curve; as a rule, active = well fitted curve in the direction sought with a large enough effect; inconclusive = small, poorly fitted or top-dose-only effect, or another doubt; inactive = no such curve, though single readings can be large; an effect the other way counts as inactive or inconclusive. % is set by controls: 0 for no effect and ±100 for the full control effect; potency is the fitted concentration of half-maximal effect.

SMILES	FLuc inh	hNpr1 antagonist	3T3 cytotox	HEK cytotox
O=C1[C@H]2CC[C@H](CN(Cc3cccc(N4CCOCC4)c3)C2)N1CC1CCC1	i	-7%	-22%	?
COc1ccc(OC)c(-c2nc3cc4c(cc3cc2CN2CCCOCC2)OCO4)c1	i	0%	-10%	?
O=C(CC[C@@H]1CNC(=O)[C@@H]2C[C@H](NC(=O)Nc3cccc(Cl)c3)CN12)NCc1ccccc1	i	7%	-6%	-11%
Cc1ccccc1-c1cnc2n[nH]c(-c3ccc4c(c3)OCO4)c2n1	i	-18%[70.6 µM]	25µM*	45µM*
CN(Cc1ccc(-c2ccccc2)cc1)C(=O)Cc1cccc(Cl)c1	?	?	?	63µM*
CN1CCN(c2cc(=O)c3ccnc(-c4cn[nH]c4)c3o2)CC1	i	0%[70.6 µM]	?	-5%[172 µM]
CCOC(=O)c1cc2cc(NCC3=CC(C)(C)COc4ccc(OC)cc43)ccc2o1	/	/	-35%	?
CN(CCCNC(=O)CCC[C@H]1NC[C@@H]2C[C@H]1CN(Cc1ccccc1)C2)C1CCCCC1	i	-3%	2%	1%
Cc1cc(Cn2cc3c4c(cccc42)[C@H](CC(C)C)N[C@H](C(=O)NCc2nccs2)C3)no1	i	-3%	?	22µM*
C[S+](=O)([O-])Nc1cccc(Nc2ncc(-c3cccc(F)c3)c3c2OCC3)c1	i	-28%[70.6 µM]	32µM*	?
Cc1ccc(NC(=O)CC2CCCN(c3cnn(CC4CC4)c(=O)c3)C2)cc1C (stereo not drawn)	i	-6%	40µM*	?
CC1=Nc2cc(C(=O)NCCCN(C)C)ccc2Sc2ccc(Cl)cc21	i	-12%	22µM*	25µM*
CCN1CCC2(Cc3ccccc3CN(C(=O)c3c(C)noc3C)C2)C1 (stereo not drawn)	/	/	0%	4%
COCc1ccc2c(c1)c(OC(C)(C)C(=O)N1CC(O)C1)nn2Cc1cccnc1	i	2%[70.6 µM]	79µM*	2%[172 µM]
O=C1[C@H]2CC[C@H](CN(Cc3ccc(-n4ccnc4)cc3)C2)N1CC1CCC1	i	?	40µM*	?
O=C(Nc1cccc(F)c1)c1cc(-c2ccc[nH]2)n[nH]1	2.2µM*	?	-11%	-10%
O=C(c1nc2cccnc2n(CCc2ccccc2)c1=O)N1CCN(C(=O)C2CCCC2)CC1	/	/	-29%	1%
COc1ccc(-c2cc(N3CCN(C(=O)c4ccc(C)cc4C)CC3)n[nH]2)cc1	i	?	?	40µM*
COCC1CN(C2CCC2)CC12CCN(Cc1cccc(OC)c1OC)CC2 (stereo not drawn)	i	-2%	?	45µM*
CC(C)n1cc(CN2C[C@@H](COCC(N)=O)[C@H](c3ccncc3)C2)cn1	i	0%	-13%	?
Cc1nccn1CC(=O)N1C[C@@H](COCC2CC2)[C@H](c2ccncc2)C1	i	9%	-20%	-10%
Cc1ccc(-c2cccc(CN3CCCC(N[S+](=O)([O-])c4c(C)noc4C)C3)c2)cc1Cl (stereo not drawn)	/	/	16µM*	13µM*
CCCn1ccc2sc(C)c(C(=O)NCc3ccccc3OCC)c2c1=O	i	-1%	-2%	4%
CN1CCN(c2ccc3ncc(Nc4ccccc4F)n3n2)CC1	i	-2%[70.6 µM]	?	112µM*
O=C(c1ccccc1OCC1CCCN(Cc2c[nH]c3ccccc23)C1)N1CCCCC1 (stereo not drawn)	/	/	?	50µM*
SMILES	FLuc inh	hNpr1 antagonist	3T3 cytotox	HEK cytotox
COCc1ccc(C(=O)N2CCC(c3[nH]ncc3-c3ccccc3)CC2)o1	i	-2%	-22%	-3%
COc1cccc(-c2cccc(C(=O)N3CCN(C(C)=O)CC3)c2)c1	/	/	-22%[138 µM]	-15%[172 µM]
Cc1ccsc1C(=O)Nc1ccc2ncnc(N3CCCCC3)c2c1	i	?	35µM*	32µM*
Cc1nn(-c2ccccc2)c2c1C(C)N(C1CCCN([S+](C)(=O)[O-])C1)C2=O (stereo not drawn)	/	/	?	-3%
CCCNc1cc(N2CCC(CCC(=O)N3CCN(c4ccc(F)cc4)CC3)CC2)ncn1	?	11µM*	20µM*	?
O=C(N[C@@H]1CN(Cc2cccc(F)c2)C[C@H]1CO)c1ccccc1	i	5%	?	7.1µM*
COCCNc1ncccc1-c1noc([C@@H]2CCCN2Cc2cccc(C#N)c2)n1	i	-2%[70.6 µM]	?	71µM*
CCCn1c(C)cnc1CC1CCN(C(=O)CC2CCCC2)C1 (stereo not drawn)	i	6%	5%	i
O=C(CCc1conc1-c1cccc(F)c1)NCc1ccc(F)cc1	45µM*	-6%	?	?
Cc1cccc(-c2noc(-c3nc(C)no3)n2)c1	25µM*	-3%	-12%	-19%
Cc1cccc(-c2ncc3c(n2)OCCN(c2cccc(C(F)(F)F)c2)C3=O)c1	?	-24%[70.6 µM]	-17%[138 µM]	?
O=C(Nc1cccc(C(F)(F)F)c1)O[C@@H]1CO[C@H]2[C@@H]1OC[C@@H]2n1cc(-c2ccccn2)nn1	i	?	?	35µM*
Cn1ncc2c(C(=O)NCc3ccc(Cl)cc3)cc(-c3ccsc3)nc21	/	/	32µM*	35µM*
Oc1ccccc1CNC1(Cc2cc(-c3ccc(F)cc3)on2)COC1	i	?	?	100µM*
C=CCNC(=O)[C@@H]1Cc2cn(CC=C)c3cccc(c23)[C@H](CC(C)C)N1	i	-2%[70.6 µM]	?	?
COC(=O)NC1CCN(C(=O)c2ccc(-c3cncnc3)cc2)CC1	/	/	i	-6%
COc1ccc(-c2nn(-c3ccccc3)cc2CN2CCCC(CO)C2)c(F)c1 (stereo not drawn)	i	-2%	?	?
C[S+](=O)([O-])NC1CCCN(c2ccnc3ccnn23)C1 (stereo not drawn)	/	/	5%[138 µM]	3%[172 µM]
O=C(O)[C@@H]1CN(Cc2ccccc2)C[C@@H]1C(=O)N1CCCC1	i	-1%	-11%	-3%
Cn1ncc2c(C(=O)NCc3ccc(C(F)(F)F)cc3)cc(-c3ccc(F)cc3)nc21	/	/	22µM*	?
O=C(Cc1ccccc1)N1CCC2(Cc3ccccc3NC2=O)C1 (stereo not drawn)	i	-5%[70.6 µM]	-24%[138 µM]	100µM*
